Results on three compounds are retold here after PubChem BioAssay (NCATS).

Results filed as inconclusive are left out. Activity calls are given as the source filed them. Unless noted, calls follow the shape of the dose curve; as a rule, active = well fitted curve in the direction sought with a large enough effect; inconclusive = small, poorly fitted or top-dose-only effect, or another doubt; inactive = no such curve, though single readings can be large; an effect the other way counts as inactive or inconclusive.

The target of experiment [1] is Lysosomal acid glucosylceramidase (Homo sapiens) (UniProt P04062). The experiment is described as follows: Glucocerebrosidase-p2 (AID 348; in the data active = potency below about 10 µM; also: potency is read from the fitted curve at half-maximal effect). To be noted: purified GBA, blue fluorogenic substrate, 40 min. The essentials: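 Compounds titrated from 0.6 nM upwards against 0.2 nM enzyme in pH 5.9 citric acid/KH2PO4, taurocholate, tween-20; blue fluorogenic substrate 80 uM, 40 min room temperature, stopped and read Ex 365/Em 440 for AC50.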

Experiment [2] can be described thus: AP1 Signaling Pathway (AID 357; active = well fitted curve in either direction with a large enough effect, not every such curve was filed as active;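 also: ME-180 reporter cells stimulated with EGF at its EC50 level; % is scaled to controls: 0 for no effect and ±100 for the full control effect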). To be noted: ME-180 AP-1-bla reporter, EGF-induced, beta-lactamase ratio, 5 h; at 7.69 µM (top of the series) unless noted. The essentials:
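AP-1-bla ME-180 cells, Opti-MEM + 0.5% dialyzed FBS, plated overnight 37 °C. Cpd titration + EC50 EGF, 5 h 37 °C. CCF4 2.5 h RT; ex 405, em 460/530 ratio → %activity, AC50.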

A short description of experiment [3]: NFAT Signaling Pathway (AID 444; active = well fitted curve in either direction with a large enough effect, not every such curve was filed as active;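 also: carbachol stimulus at about its EC50 of 1 µM final; % is scaled to controls: 0 for no effect and ±100 for the full control effect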). Particulars: Jurkat NFAT-bla M1, carbachol, beta-lactamase ratio, 5 h; at 7.69 µM (top of the series) unless noted. The essentials: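 Jurkat cells with NFAT-driven β-lactamase reporter and co-expressed M1 receptor, stimulated with carbachol (final 1 uM, ~EC50), compound titration, 5 h at 37 °C. CCF4 loaded 1 h at RT; 460/530 nm ratio gave %activity and AC50.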

Experiment [4] concerns the target Glucocorticoid receptor (Homo sapiens) (UniProt P04150). Nature of the experiment: GR-GFP Redistribution (AID 450;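 active = compounds whose dose series gives a full or clear partial fitted curve of increased nuclear translocation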; also: potency is read from the fitted curve at half-maximal effect). To be noted: U2OS GR-GFP nuclear translocation, laser cytometry, 2 h.
Experiment [5] has the same target. The experiment is described as follows: GR-EFC Redistribution (AID 451; calls by dose curve; also: potency is read from the fitted curve at half-maximal effect). Particulars: CHO-K1 GR-EFC translocation, beta-gal luminescence, 2 h. The gist of the method:
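CHO-K1 cells expressing nuclear EA and GR-ED fragments of b-gal; compounds titrated up to 46 uM final, 2 h at 37 C. GR nuclear translocation read as complemented b-gal luminescence after 1 h RT detection.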

In experiment [6] the target is Mitogen-activated protein kinase 10 (Mus musculus) (UniProt Q61831). The experiment is described as follows: JNK3 AlphaScreen Assay (AID 530; active = well fitted curve in either direction with a large enough effect, not every such curve was filed as active;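 also: kinase came from lysate of stimulated human HepG2 cells; signal reports phosphorylation of biotinylated GST-cJun 1-79 at Ser73 with 10 µM ATP; % is scaled to controls: 0 for no effect and ±100 for the full control effect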). To be noted: JNK3 lysate, c-Jun phosphorylation; series mostly up to 57.1 µM. The gist of the method: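 qHTS format: compounds tested as titrations against IL-1beta/TNF-alpha-activated HepG2 lysate JNK3 with biotin-GST-cJun substrate and 10 uM ATP at room temperature. Loss of anti-phospho-cJun AlphaScreen signal indicates inhibition.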
Background: In Alpha technology, singlet oxygen from a donor bead excites a nearby acceptor bead.

For experiment [7], the target named is 3',5'-cyclic-AMP phosphodiesterase 4B (Homo sapiens) (UniProt Q07343). The experiment is described as follows: qHTS Assay for Inhibitors of PDE-IV (AID 607; active = well fitted activation curve with a large enough effect in the main read-out, with a control signal flat, not every such curve was filed as active; also: % of control where 0% means no effect). Particulars: HEK293 ACTOne CNG channel cells, membrane potential fluorescence; series mostly up to 22.9 µM. The essentials: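 ACTOne HEK293 cells carry a modified cAMP-gated CNG channel and express endogenous PDE4; plated 1000 cells/well, compounds up to 22.9 uM final. Membrane-potential dye fluorescence (ex 535/em 590) was read; parental cells received 10 uM forskolin + 100 uM RO 20-1724.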

Experiment [8] is described as follows: qHTS Assay for Identification of Small Molecule Agonists for Hypoxia Response Element Signaling Pathway (AID 914; active = well fitted activation curve with a large enough effect in the signal ratio, with a control signal flat, not every such curve was filed as active; the % refers to the signal ratio; also: potency is read from the fitted curve at half-maximal effect). To be noted: ME-180 HRE-bla reporter, beta-lactamase ratio, CoCl2, 17 h; activation: stronger effect = higher value. The essentials:
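Reporter activity (beta-lactamase, CCF4 460nm/530nm ratio) in HRE-bla ME-180 cells is recorded after 17 h compound exposure with EC50 CoCl2 at 37 degrees Celsius. AC50 values come from titration data.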
(Quantitative high-throughput screening tests each substance at several concentrations.)

Experiment [9] is described as follows: qHTS Assay for Lipid Storage Modulators (AID 1519; calls by dose curve). To be noted: Drosophila S3 cells, BODIPY lipid droplet/cell ratio, laser cytometry, cells loaded with oleic acid; for activity change, negative = inhibition: at 57.5 µM (top of the series). The essentials: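 Cells seeded at 5,000 per well were treated with compounds over a concentration series and loaded with oleic acid (400 uM, as added). Lipid droplet fluorescence (488 nm excitation, 500-530 nm channel) was read by laser-scanning cytometry and normalized to 20 uM Triacsin C.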

Experiment [10] concerns the target Dual specificity protein kinase CLK4 (Homo sapiens) (UniProt Q9HAZ1). The experiment is described as follows: qHTS Assay for Inhibitors of CDC-like Kinase 4 (ADP-Glo Assay) (AID 1771). Also: % is scaled to controls: 0 for no effect and ±100 for the full control effect; nearly all actives have a fitted effect of over 70% in size. To be noted: recombinant CLK4, ADP-Glo luminescence; series mostly up to 80 µM. The gist of the method:
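Kinase reaction: Clk4 at 25 nM, RS repeat peptide substrate at 100 uM, ATP at 1 uM, 1 hr, room temperature. Product ADP detected as luciferase signal via ADP-Glo.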

The target is the same in experiment [11]. Nature of the experiment: qHTS Assay for Inhibitors of CDC-like Kinase 4 (ADP-FP Assay) (AID 1795). Also: % is scaled to controls: 0 for no effect and ±100 for the full control effect; nearly all actives have a fitted effect of over 60% in size. Particulars: Transcreener ADP fluorescence polarization; series mostly up to 50 µM. The essentials: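 Recombinant human Clk4 (6.25 nM) phosphorylated RS repeat peptide (100 uM) with 1 uM ATP in Tris pH 7.5/MgCl2/EGTA/DTT/Triton buffer for one hour. ADP was quantified by Transcreener competitive fluorescence polarization against an ADP calibration curve.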

The target in experiment [12] is Ubiquitin carboxyl-terminal hydrolase 1 (Homo sapiens) (UniProt O94782). Nature of the experiment: Inhibitors of USP1/UAF1: Pilot qHTS (AID 504865).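 Also: rhodamine fluorescence freed from ubiquitin-rhodamine substrate followed over time; top concentration of the series differs between compounds; % is scaled to controls: 0 for no effect and ±100 for the full control effect; nearly all actives have a fitted effect of over 35% in size.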 Particulars: purified USP1/UAF1, Ub-rhodamine cleavage fluorescence; series mostly up to 54.9 µM. The gist of the method: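 USP1/UAF1 complex (1nM) preincubated with compound 15 min at room temperature, then Ub-Rho substrate (150nM final) added. Fluorescence read kinetically at 480/540 nm, 6 reads every 60 seconds. Buffer: 50mM HEPES pH 7.8, 0.5mM EDTA, 0.1 mg/ml BSA, 1mM TCEP, 0.01% Tween-20.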

Experiment [13] can be described thus: Primary qHTS for small molecule stabilizers of the endoplasmic reticulum resident proteome: Secreted ER Calcium Modulated Protein (SERCaMP) assay (AID 1508630). Also: % is scaled to controls: 0 for no effect and ±100 for the full control effect. Particulars: SH-SY5Y GLuc-SERCaMP (Gaussia luciferase released on ER calcium loss) secretion, thapsigargin, luminescence; series mostly up to 38.4 µM. The essentials: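 GLuc-SERCaMP-expressing SH-SY5Y cells, pretreated 16 h with compound, are challenged with thapsigargin to empty ER calcium stores; after 4 h, coelenterazine is added directly to the medium and luminescence is imaged.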

The nature of experiment [14]: Stat Signaling Pathway (AID 446; active = well fitted curve in either direction with a large enough effect, not every such curve was filed as active). Particulars: ME-180 SIE beta-lactamase reporter, IL-6 stimulated, 5 h; at 7.69 µM (top of the series) unless noted. The essentials: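 ME-180 SIE-bla cells; overnight plating; cpd + IL-6 40 pM, 5 h, 37 C; LiveBLAzer 2.5 h RT; 460/530 nm emission ratio. Normalized to 300 pM IL-6 and 125 nM JAK inhibitor controls.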
Experiment [15] concerns the target Cytochrome P450 2C9 (Homo sapiens) (UniProt P11712). The experiment is described as follows: qHTS Assay for Inhibitors and Substrates of Cytochrome P450 2C9 (AID 883). Also: % is scaled to controls: 0 for no effect and ±100 for the full control effect; nearly all actives have a fitted effect of over 60% in size. Particulars: recombinant CYP2C9, luciferin-H luminescence, 60 min; series mostly up to 57.1 µM. The essentials:
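Signal: luciferase luminescence reporting luciferin produced by CYP2C9. Conditions: 10nM enzyme, Luciferin-H 100uM at KM, 25mM KPO4, 37C, 60 min NADPH-driven reaction. Reference: 57uM sulphaphenazole as 100% inhibition.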

Experiment [16] concerns the target Cytochrome P450 3A4 (Homo sapiens) (UniProt P08684). Nature of the experiment: qHTS Assay for Activators of Cytochrome P450 3A4 (AID 885). Also: nearly all actives have a fitted effect of over 65% in size. Particulars: recombinant CYP3A4, Luciferin-PPXE luminescence, 60 min; series mostly up to 57.1 µM. The essentials: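 20nM CYP3A4 + 25uM Luciferin-PPXE (=KM), 200mM KPO4; cpd 10 min RT; NADPH regen, 60 min RT; stop w/ detection buffer, 20 min; luminescence. Normalized to 57 uM ketoconazole.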

Experiment [17] has as its target Dual specificity protein kinase CLK4 (Homo sapiens) (UniProt Q9HAZ1). The experiment is described as follows: qHTS Assay for Inhibitors of CDC-like Kinase 4 (Kinase-Glo Assay) (AID 1770). Also: potency is read from the fitted curve at half-maximal effect; nearly all actives have a fitted effect of over 65% in size. To be noted: recombinant Clk4, Kinase-Glo ATP depletion luminescence; series mostly up to 66.7 µM. The gist of the method:
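Recombinant human Clk4 (25 nM) phosphorylated RS repeat peptide (100 uM) with 1 uM ATP in Tris pH 7.5/MgCl2/EGTA/DTT/Triton buffer for 4.5 h at room temperature. Residual ATP was quantified by Kinase-Glo luciferase luminescence.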

Where [18] appears, read: measured here: cell count channel max response.
Where [19] appears, read: measured here: lipid channel max response.

Chain of Glucocorticoid receptor (Homo sapiens) (P04150 whole entry, looked up): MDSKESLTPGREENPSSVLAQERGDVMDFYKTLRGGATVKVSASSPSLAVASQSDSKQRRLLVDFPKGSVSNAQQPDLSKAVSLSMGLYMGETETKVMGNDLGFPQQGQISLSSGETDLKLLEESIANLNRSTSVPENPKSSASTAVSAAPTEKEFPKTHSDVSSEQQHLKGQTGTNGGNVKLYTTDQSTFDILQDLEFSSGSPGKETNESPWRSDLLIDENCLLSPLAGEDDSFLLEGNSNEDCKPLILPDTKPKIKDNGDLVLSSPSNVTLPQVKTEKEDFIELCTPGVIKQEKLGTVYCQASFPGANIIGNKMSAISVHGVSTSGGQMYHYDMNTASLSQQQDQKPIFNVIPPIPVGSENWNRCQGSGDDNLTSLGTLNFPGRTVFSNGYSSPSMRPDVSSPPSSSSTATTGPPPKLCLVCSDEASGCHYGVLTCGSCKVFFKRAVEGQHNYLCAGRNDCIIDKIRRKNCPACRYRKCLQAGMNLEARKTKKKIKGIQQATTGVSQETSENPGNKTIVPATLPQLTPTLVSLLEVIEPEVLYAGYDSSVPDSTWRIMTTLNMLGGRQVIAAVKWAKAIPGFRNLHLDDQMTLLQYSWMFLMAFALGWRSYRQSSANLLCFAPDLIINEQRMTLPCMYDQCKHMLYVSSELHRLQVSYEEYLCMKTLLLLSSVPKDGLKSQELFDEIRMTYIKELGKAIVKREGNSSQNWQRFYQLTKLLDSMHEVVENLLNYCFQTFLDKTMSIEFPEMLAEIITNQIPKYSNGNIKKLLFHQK
Chain of Ubiquitin carboxyl-terminal hydrolase 1 (Homo sapiens) (O94782 whole entry, looked up): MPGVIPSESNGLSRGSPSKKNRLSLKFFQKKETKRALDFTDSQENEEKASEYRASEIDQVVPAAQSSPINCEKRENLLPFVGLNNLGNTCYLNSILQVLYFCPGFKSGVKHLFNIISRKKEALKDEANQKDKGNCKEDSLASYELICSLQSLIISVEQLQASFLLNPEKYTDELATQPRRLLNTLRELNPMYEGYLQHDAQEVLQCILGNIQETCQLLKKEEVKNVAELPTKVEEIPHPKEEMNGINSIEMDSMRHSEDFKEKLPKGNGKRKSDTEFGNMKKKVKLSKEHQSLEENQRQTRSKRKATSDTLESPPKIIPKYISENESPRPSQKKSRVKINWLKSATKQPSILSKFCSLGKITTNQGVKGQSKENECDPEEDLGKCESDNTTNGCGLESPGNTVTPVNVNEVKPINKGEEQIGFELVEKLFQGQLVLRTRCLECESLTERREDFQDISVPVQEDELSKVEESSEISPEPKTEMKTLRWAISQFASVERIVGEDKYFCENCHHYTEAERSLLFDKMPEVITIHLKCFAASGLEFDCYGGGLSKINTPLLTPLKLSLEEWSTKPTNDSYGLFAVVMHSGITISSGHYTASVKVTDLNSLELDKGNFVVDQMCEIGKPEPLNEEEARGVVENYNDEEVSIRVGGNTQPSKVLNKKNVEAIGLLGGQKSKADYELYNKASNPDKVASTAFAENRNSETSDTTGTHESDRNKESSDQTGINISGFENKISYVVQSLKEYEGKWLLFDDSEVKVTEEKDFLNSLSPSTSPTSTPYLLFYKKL
Chain of Dual specificity protein kinase CLK4 (Homo sapiens) (Q9HAZ1 whole entry, looked up): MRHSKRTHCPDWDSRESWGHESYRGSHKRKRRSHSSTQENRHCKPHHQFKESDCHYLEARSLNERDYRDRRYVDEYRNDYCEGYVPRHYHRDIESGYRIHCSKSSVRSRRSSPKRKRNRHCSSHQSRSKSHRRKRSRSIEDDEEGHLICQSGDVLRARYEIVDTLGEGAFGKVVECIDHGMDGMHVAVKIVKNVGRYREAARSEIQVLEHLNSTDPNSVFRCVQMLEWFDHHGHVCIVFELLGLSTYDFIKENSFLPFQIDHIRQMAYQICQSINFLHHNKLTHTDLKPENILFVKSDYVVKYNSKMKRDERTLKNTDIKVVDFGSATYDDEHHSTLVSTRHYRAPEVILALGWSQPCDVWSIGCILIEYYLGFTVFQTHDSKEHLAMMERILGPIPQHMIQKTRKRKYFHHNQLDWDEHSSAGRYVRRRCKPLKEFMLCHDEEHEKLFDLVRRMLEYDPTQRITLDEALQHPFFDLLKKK
Chain of Lysosomal acid glucosylceramidase (Homo sapiens) (P04062 whole entry, looked up): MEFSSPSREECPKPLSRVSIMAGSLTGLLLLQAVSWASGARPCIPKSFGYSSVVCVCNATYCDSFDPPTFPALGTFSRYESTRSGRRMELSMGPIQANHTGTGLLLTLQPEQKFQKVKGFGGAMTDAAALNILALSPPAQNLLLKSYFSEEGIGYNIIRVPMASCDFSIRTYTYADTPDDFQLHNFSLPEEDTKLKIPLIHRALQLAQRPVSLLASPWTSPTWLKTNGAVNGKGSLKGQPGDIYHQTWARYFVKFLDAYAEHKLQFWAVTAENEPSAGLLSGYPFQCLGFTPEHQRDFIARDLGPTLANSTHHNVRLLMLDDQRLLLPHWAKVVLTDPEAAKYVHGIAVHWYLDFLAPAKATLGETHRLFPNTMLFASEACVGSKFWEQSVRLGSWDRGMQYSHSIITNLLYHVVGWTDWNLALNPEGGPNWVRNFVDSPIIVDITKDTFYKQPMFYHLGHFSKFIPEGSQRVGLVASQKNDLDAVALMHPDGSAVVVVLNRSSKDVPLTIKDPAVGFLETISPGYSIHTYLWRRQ
Chain of 3',5'-cyclic-AMP phosphodiesterase 4B (Homo sapiens) (Q07343 whole entry, looked up): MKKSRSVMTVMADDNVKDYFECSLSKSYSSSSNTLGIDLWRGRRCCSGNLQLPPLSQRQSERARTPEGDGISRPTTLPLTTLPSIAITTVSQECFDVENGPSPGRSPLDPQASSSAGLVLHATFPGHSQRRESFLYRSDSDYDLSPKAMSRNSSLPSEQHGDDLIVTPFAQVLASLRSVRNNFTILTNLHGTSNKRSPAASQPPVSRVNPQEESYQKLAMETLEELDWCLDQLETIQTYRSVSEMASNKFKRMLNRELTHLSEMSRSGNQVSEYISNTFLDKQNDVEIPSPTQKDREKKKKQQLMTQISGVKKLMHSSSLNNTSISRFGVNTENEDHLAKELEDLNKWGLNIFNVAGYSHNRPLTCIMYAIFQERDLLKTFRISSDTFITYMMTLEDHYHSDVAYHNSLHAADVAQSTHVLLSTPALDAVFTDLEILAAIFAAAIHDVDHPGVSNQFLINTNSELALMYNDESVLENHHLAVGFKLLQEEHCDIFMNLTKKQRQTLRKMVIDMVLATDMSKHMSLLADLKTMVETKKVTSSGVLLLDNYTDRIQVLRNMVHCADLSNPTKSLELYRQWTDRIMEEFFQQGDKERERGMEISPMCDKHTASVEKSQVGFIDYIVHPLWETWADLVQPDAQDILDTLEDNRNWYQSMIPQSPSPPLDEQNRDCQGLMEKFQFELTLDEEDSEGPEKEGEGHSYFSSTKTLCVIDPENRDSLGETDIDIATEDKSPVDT
Chain of Cytochrome P450 2C9 (Homo sapiens) (P11712 whole entry, looked up): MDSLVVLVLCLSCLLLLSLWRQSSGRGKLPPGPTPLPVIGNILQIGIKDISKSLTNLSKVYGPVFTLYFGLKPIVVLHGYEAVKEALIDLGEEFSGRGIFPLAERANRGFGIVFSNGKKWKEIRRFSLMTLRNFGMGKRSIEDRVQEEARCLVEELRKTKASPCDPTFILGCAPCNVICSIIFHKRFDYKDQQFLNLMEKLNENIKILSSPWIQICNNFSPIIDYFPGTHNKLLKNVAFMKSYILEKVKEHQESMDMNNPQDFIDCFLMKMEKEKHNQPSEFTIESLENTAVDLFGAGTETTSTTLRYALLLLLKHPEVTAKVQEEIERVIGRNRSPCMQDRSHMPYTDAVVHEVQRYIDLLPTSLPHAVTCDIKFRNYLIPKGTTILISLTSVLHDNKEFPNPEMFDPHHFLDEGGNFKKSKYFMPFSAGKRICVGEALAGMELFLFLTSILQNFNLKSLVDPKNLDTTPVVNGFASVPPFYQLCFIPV
Chain of Cytochrome P450 3A4 (Homo sapiens) (P08684 whole entry, looked up): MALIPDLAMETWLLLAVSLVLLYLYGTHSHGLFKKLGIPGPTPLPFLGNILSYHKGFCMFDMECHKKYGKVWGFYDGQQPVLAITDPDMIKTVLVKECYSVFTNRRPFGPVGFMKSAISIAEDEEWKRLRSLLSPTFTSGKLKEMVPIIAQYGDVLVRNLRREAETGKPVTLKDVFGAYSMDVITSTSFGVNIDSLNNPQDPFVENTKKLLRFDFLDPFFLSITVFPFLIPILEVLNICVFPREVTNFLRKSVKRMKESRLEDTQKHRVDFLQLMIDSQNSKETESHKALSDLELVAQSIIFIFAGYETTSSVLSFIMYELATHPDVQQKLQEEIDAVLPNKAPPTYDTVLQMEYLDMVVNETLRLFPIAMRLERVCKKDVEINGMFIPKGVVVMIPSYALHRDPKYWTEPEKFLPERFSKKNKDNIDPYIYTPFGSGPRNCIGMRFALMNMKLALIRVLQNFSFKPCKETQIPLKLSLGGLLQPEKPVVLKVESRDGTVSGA

As to `COc1ccc(-c2nc3cnc(Nc4ccccc4)nc3n(Cc3cccs3)c2=O)cc1`, the Potency in [1] is > 11.4 µM (inactive); in experiment [4], > 9.22 µM (inactive); in [5] it was > 46 µM (inactive); in experiment [8] it was 3.16 µM (active). Further, the values for the activity change, negative = inhibition in experiment [2], in [3] and in experiment [9] were 19.7% (inactive), 23.4% (inactive) and 0.81% (inactive), respectively. Moreover, the outcome in experiment [6] was inactive. Besides, the Potency result in experiment [7], in [10], in [11], in [12] and in experiment [13] was “inactive” in each case. Besides, the max response in experiment [9] (setting [18]) is 23.8%; in [9] (setting [19]) it was 23.5%.

Consider `COCCn1c(=O)cnc2cnc(OC)nc21`, for which the Potency in [1] was > 11.4 µM (inactive); in experiment [4], > 9.22 µM (inactive); in experiment [5] it was > 46 µM (inactive). Further, the activity change, negative = inhibition in experiment [2] was -9.59% (inactive); in [3], 1.87% (inactive); in experiment [9] it was 6.21% (inactive). The activity, negative = inhibition in experiment [14] is -10.3% (inactive). Moreover, the outcome in [6] was inactive. For the same compound, the Potency entry in [7], in experiment [10], in [11], in [12] and in [13] was “inactive” in each case. Further, the max response in [9] (setting [18]) was 19.3%; in experiment [9] (setting [19]) it was 24.8%.

Regarding `CCNc1ncc2nc(-c3cn(C)c4ccccc34)c(=O)n(-c3ccccc3)c2n1`, the Potency was > 11.4 µM (inactive) in experiment [1], > 9.22 µM (inactive) in experiment [4], > 46 µM (inactive) in experiment [5] and 20 µM (active) in experiment [17]. Besides, the activity change, negative = inhibition in experiment [2] was 2.53% (inactive); in experiment [3], 3.22% (inactive); in experiment [9] it was -0.273% (inactive). Also, the activity, negative = inhibition in [14] is -9.31% (inactive). For the same compound, in [6], the compound was classed as inactive. The Potency result in experiment [15], in [16], in experiment [12] and in [13] was “inactive” each time. Moreover, the max response is 19.3% in experiment [9] (setting [18]) and 17.5% in experiment [9] (setting [19]).
